PubChem BioAssay AID1159580 (chemical genetic matrix, 2015)
The campaign covered roughly 5,500 compounds. About 2,000 (36%) were called active. Inconclusive results (about 18%) are left out. Cut-off read from the data, not from the text of the source: active = normalized growth mostly below about 0.91 (no sharp cut-off); inconclusive = no clear call, values can overlap the other calls; inactive = mostly above about 0.92. The list shows a part of the results.

Assay: chemical genetic growth profiling, strain panel (AID 1159580);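 note: tested at 20 µM; growth read once vehicle control cultures reached saturation at 30 °C; 1 = growth at the plate median or of vehicle wells; lower values mean less growth of the strain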
Details: growth OD

Measured: normalized growth

NC(=O)c1ccc([N+](=O)[O-])cc1Cl
inactive: S. cerevisiae deletion strains, locus YKL009W, strain mrt4, hits give low values 0.977 | S. cerevisiae deletion strains, locus YKL068W, hits give low values 0.977 | S. cerevisiae deletion strains, locus YKL085W, strain MDH1 (second series), hits give low values 0.98 | S. cerevisiae deletion strains, locus YKL085W, strain MDH1, hits give low values 0.98 | S. cerevisiae deletion strains, locus YKL160W, strain elf1, hits give low values 1.03 | S. cerevisiae deletion strains, locus YKL190W, strain CNB1, hits give low values 0.968 | S. cerevisiae deletion strains, locus YKR001C, strain vps1, hits give low values 0.969 | S. cerevisiae deletion strains, locus YKR026C, strain gcn3, hits give low values 0.981 | S. cerevisiae deletion strains, locus YKR091W, strain srl3, hits give low values 0.977 | S. cerevisiae deletion strains, locus YLL001W, strain dnm1, hits give low values 1 | S. cerevisiae deletion strains, locus YLL026W, hits give low values 1.01 | S. cerevisiae deletion strains, locus YLL041C, strain sdh2, hits give low values 0.982 | S. cerevisiae deletion strains, locus YLR027C, strain aat2, hits give low values 1.01 | S. cerevisiae deletion strains, locus YLR039C, strain RIC1, hits give low values 0.927 | S. cerevisiae deletion strains, locus YLR058C, strain SHM2, hits give low values 0.963 | S. cerevisiae deletion strains, locus YLR102C, strain apc9, hits give low values 0.971 | S. cerevisiae deletion strains, locus YLR113W, strain HOG1, hits give low values 0.961 | S. cerevisiae deletion strains, locus YLR221C, strain rsa3, hits give low values 0.956 | S. cerevisiae deletion strains, locus YLR258W, strain gsy2, hits give low values 0.956 | S. cerevisiae deletion strains, locus YLR262C, strain YPT6 (second series), hits give low values 0.991 | S. cerevisiae deletion strains, locus YLR262C, strain YPT6, hits give low values 0.838 | S. cerevisiae deletion strains, locus YLR268W, strain sec22, hits give low values 0.961 | S. cerevisiae deletion strains, locus YLR320W, strain mms22, hits give low values 0.965 | S. cerevisiae deletion strains, locus YLR330W, strain CHS5, hits give low values 0.98 | S. cerevisiae deletion strains, locus YLR342W, strain FKS1 (second series), hits give low values 1 | S. cerevisiae deletion strains, locus YLR342W, strain FKS1, hits give low values 1 | S. cerevisiae deletion strains, locus YLR357W, strain rsc2, hits give low values 0.965 | S. cerevisiae deletion strains, locus YLR370C, strain arc18, hits give low values 0.972 | S. cerevisiae deletion strains, locus YLR371W, strain rom2, hits give low values 0.982 | S. cerevisiae deletion strains, locus YLR384C, strain iki3, hits give low values 0.992 | S. cerevisiae deletion strains, locus YLR418C, strain cdc73, hits give low values 0.949 | S. cerevisiae deletion strains, locus YML016C, strain PPZ1, hits give low values 0.98 | S. cerevisiae deletion strains, locus YML032C, strain rad52, hits give low values 0.999 | S. cerevisiae deletion strains, locus YML120C, strain ndi1, hits give low values 1 | S. cerevisiae deletion strains, locus YML124C, strain tub3, hits give low values 0.984 | S. cerevisiae deletion strains, locus YMR058W, strain fet3, hits give low values 0.977 | S. cerevisiae deletion strains, locus YMR078C, strain ctf18, hits give low values 0.977 | S. cerevisiae deletion strains, locus YMR125W, strain sto1, hits give low values 0.973 | S. cerevisiae deletion strains, locus YMR129W, hits give low values 0.975 | S. cerevisiae deletion strains, locus YMR205C, strain PFK2, hits give low values 1.01 | S. cerevisiae deletion strains, locus YMR223W, strain ubp8, hits give low values 0.988 | S. cerevisiae deletion strains, locus YMR231W, strain pep5, hits give low values 0.98 | S. cerevisiae deletion strains, locus YMR263W, strain SAP30, hits give low values 0.968 | S. cerevisiae deletion strains, locus YMR307W, strain GAS1, hits give low values 0.891 | S. cerevisiae deletion strains, locus YNL067W, strain RPL9B, hits give low values 0.969 | S. cerevisiae deletion strains, locus YNL071W, strain lat1, hits give low values 0.974 | S. cerevisiae deletion strains, locus YNL128W, strain TEP1, hits give low values 0.972 | S. cerevisiae deletion strains, locus YNL153C, strain GIM3, hits give low values 0.964 | S. cerevisiae deletion strains, locus YNL183C, strain NPR1, hits give low values 0.895 | S. cerevisiae deletion strains, locus YNL209W, strain ssb2, hits give low values 0.964 | S. cerevisiae deletion strains, locus YNL233W, strain BNI4, hits give low values 0.982 | S. cerevisiae deletion strains, locus YNL248C, strain rpa49, hits give low values 0.931 | S. cerevisiae deletion strains, locus YNL250W, strain rad50, hits give low values 0.971 | S. cerevisiae deletion strains, locus YNL271C, strain bni1, hits give low values 0.981 | S. cerevisiae deletion strains, locus YNL298W, strain CLA4, hits give low values 0.98 | S. cerevisiae deletion strains, locus YNL307C, strain MCK1, hits give low values 0.989 | S. cerevisiae deletion strains, locus YNL322C, strain KRE1 (second series), hits give low values 0.983 | S. cerevisiae deletion strains, locus YNL322C, strain KRE1, hits give low values 0.981 | S. cerevisiae deletion strains, locus YNR049C, strain mso1, hits give low values 0.97 | S. cerevisiae deletion strains, locus YNR052C, strain pop2, hits give low values 0.978 | S. cerevisiae deletion strains, locus YOL006C, strain TOP1, hits give low values 0.886 | S. cerevisiae deletion strains, locus YOL012C, strain htz1 0.79 | S. cerevisiae deletion strains, locus YOL147C, strain pex11, hits give low values 0.98 | S. cerevisiae deletion strains, locus YOR001W, strain rrp6, hits give low values 1 | S. cerevisiae deletion strains, locus YOR061W, strain CKA2, hits give low values 0.951 | S. cerevisiae deletion strains, locus YOR069W, strain VPS5, hits give low values 0.993 | S. cerevisiae deletion strains, locus YOR070C, strain gyp1, hits give low values 0.972 | S. cerevisiae deletion strains, locus YOR080W, strain dia2, hits give low values 0.999 | S. cerevisiae deletion strains, locus YOR083W, strain WHI5, hits give low values 0.989 | S. cerevisiae deletion strains, locus YOR106W, strain vam3, hits give low values 0.987 | S. cerevisiae deletion strains, locus YOR136W, strain idh2, hits give low values 0.99 | S. cerevisiae deletion strains, locus YOR144C, strain elg1, hits give low values 0.991 | S. cerevisiae deletion strains, locus YOR184W, strain ser1, hits give low values 0.982 | S. cerevisiae deletion strains, locus YOR231W, strain MKK1, hits give low values 0.956 | S. cerevisiae deletion strains, locus YOR265W, strain rbl2, hits give low values 0.985 | S. cerevisiae deletion strains, locus YOR270C, strain vph1, hits give low values 0.929 | S. cerevisiae deletion strains, locus YOR290C, strain snf2, hits give low values 0.915 | S. cerevisiae deletion strains, locus YOR316C, strain cot1, hits give low values 0.962 | S. cerevisiae deletion strains, locus YPL051W, strain arl3, hits give low values 0.988 | S. cerevisiae deletion strains, locus YPL055C, strain LGE1, hits give low values 0.941 | S. cerevisiae deletion strains, locus YPL078C, strain atp4, hits give low values 1.02 | S. cerevisiae deletion strains, locus YPL106C, strain sse1, hits give low values 0.957 | S. cerevisiae deletion strains, locus YPL240C, strain hsp82, hits give low values 0.986 | S. cerevisiae deletion strains, locus YPL241C, strain CIN2, hits give low values 1.01 | S. cerevisiae deletion strains, locus YPL256C, strain CLN2, hits give low values 0.941 | S. cerevisiae deletion strains, locus YPR119W, strain clb2, hits give low values 0.986 | S. cerevisiae deletion strains, locus YPR141C, strain kar3, hits give low values 0.955 | S. cerevisiae deletion strains, locus YPR163C, strain tif3, hits give low values 0.989 | S. cerevisiae deletion strains, locus YPR167C, strain met16, hits give low values 0.962 | S. cerevisiae deletion strains, strain wtn01, hits give low values 0.969 | S. cerevisiae strains, strain wild type, hits give low values 0.981
